Screens from PubChem.
In the library only some 1.1% were active in any assay of this set; here they are far more common.
RecA intein inh: Mtb RecA intein splicing inhibition; P9WHJ3; cell-free RecA intein splicing, fluorescence; inhibition, % (no concentration beside the values); hit rate 0.75% among 290,000; AID 2221; in the data active means inhibition above about 30%
CCHFV vOTU inh: blocks the CCHF virus ovarian tumor domain protease; inhibition, % at 11.5 µM; hit rate 0.55% among 370,000; AID 651958; CCHFV vOTU protease, Pep-AMC fluorescence; in the data active means inhibition above about 30%
Yp Topo-I inh: Y. pestis Topo-I inhibition via cleavage products | Y. pestis Topo-I cleavage product accumulation, plate reader | hit rate 0.064% among 360,000 | activity, % at 10 µM; in the data active means activity above about 50%, passing the limit was not always enough
BioA inh-1: BioA (M. tuberculosis) enzyme inhibition. hit rate 0.096% among 360,000. purified M. tuberculosis BioA enzyme, plate reader. inhibition, % at 9.99 µM. AID 602481; in the data active means inhibition above about 40%
Mtb betalactam: beta-lactam sensitization of Mtb H37Rv | M. tuberculosis H37Rv growth with meropenem, percent inhibition | inhibition, % at 25 µM | hit rate 0.27% among 330,000 | AID 434955;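 further: growth measured after seven days incubation then overnight dye step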
BJeLR viability: BJeLR cell viability loss; BJeLR (HRASV12) viability, CellTiter-Glo ATP luminescence, 48 h; inhibition, % (no concentration beside the values); hit rate 0.17% among 300,000; AID 1554; in the data active means inhibition above about 50%
BioA inh-2: inhibitors of Mycobacterium tuberculosis BioA enzyme | shares compounds with BioA inh-1 | purified BioA enzyme, plate reader, dose response | max activity, % | 310 tested, under 10 active | AID 651679;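 further: top concentration of the dilution series was 10 µM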
Target sequence (P9WQ81 whole entry, looked up): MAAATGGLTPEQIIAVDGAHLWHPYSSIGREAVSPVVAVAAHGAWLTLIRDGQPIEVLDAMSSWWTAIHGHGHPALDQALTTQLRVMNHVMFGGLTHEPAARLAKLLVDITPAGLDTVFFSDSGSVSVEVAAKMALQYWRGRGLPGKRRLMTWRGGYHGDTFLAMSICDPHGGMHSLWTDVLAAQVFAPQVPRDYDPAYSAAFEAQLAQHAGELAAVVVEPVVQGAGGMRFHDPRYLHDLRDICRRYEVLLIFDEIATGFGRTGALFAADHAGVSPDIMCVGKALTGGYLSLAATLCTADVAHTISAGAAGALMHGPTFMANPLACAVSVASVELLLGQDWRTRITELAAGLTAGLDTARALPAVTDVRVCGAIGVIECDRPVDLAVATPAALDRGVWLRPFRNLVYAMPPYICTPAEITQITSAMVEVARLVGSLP
HepG2 cytotox: kills HepG2 cells; shares compounds with BioA inh-1; HepG2 cytotoxicity, plate reader; max activity, %; 310 tested, under 10 active
NIH3T3 tox 5: NIH3T3 viability loss; shares compounds with BioA inh-1; NIH3T3 cytotoxicity, plate reader; activity change, negative = cytotoxicity, % at 26 µM; 310 tested, under 10 active
Large screens that a line does not name were inactive (follow-up assays come after a bar, where shown). Unless noted, how the calls were made is not given here.

CNc1ccc(/C=C(\CCC(=O)O)c2nc3ccccc3s2)cc1[N+](=O)[O-]	none (no result: BioA inh-1)
O=C(c1ccc(S(=O)(=O)Nc2ccccc2F)cc1)N1CCN(c2ccccc2O)CC1	BioA inh-1 67 | BioA inh-2 inactive | HepG2 cytotox inactive | NIH3T3 tox 5 inactive
CN1CCCC1CCOC(C)(c1ccccc1)c1ccc(Cl)cc1 (stereo unspecified)	BioA inh-1 48 (no result: RecA intein inh, Mtb betalactam, BJeLR viability) | BioA inh-2 inactive | HepG2 cytotox inactive | NIH3T3 tox 5 inconclusive
Cc1cc(N)n(-c2ccc([N+](=O)[O-])cc2)n1	none (no result: BioA inh-1)
C[C@@H]1CN([C@@H](C)CO)C(=O)c2cc(NS(=O)(=O)c3ccccc3)ccc2O[C@H]1CN(C)S(C)(=O)=O	none (no result: RecA intein inh, CCHFV vOTU inh, Yp Topo-I inh, Mtb betalactam, BJeLR viability)
COc1ccc(NC2c3ccccc3C(=O)N2c2cccnc2)cc1Cl (stereo unspecified)	BioA inh-1 51 | BioA inh-2 inactive | HepG2 cytotox inactive | NIH3T3 tox 5 inactive
COc1ccc(S(=O)(=O)N(C)C[C@H]2Oc3c(NS(C)(=O)=O)cccc3C(=O)N([C@H](C)CO)C[C@H]2C)cc1	none (no result: RecA intein inh, CCHFV vOTU inh, Yp Topo-I inh, Mtb betalactam, BJeLR viability)
COc1ccc(-c2cc3cc(OC)c(OC)cc3cn2)cc1OC	none (no result: BioA inh-1)
CC(=O)Nc1ccc2nc(-c3cccnc3)[nH]c2c1	BioA inh-1 56 | BioA inh-2 inactive | HepG2 cytotox inactive | NIH3T3 tox 5 inactive
C[C@@H]1CN([C@@H](C)CO)C(=O)c2cccc(NS(=O)(=O)c3ccc(Cl)cc3)c2O[C@@H]1CN(C)S(=O)(=O)c1cn(C)cn1	none (no result: RecA intein inh, CCHFV vOTU inh, Yp Topo-I inh, Mtb betalactam, BJeLR viability)
C[C@H](CO)N1C[C@H](C)[C@@H](CN(C)Cc2ccc(C(F)(F)F)cc2)OCCCC[C@H](C)Oc2ccc(NC(=O)NC3CCCCC3)cc2C1=O	none (no result: RecA intein inh, CCHFV vOTU inh, Yp Topo-I inh, Mtb betalactam, BJeLR viability)
O=C(C[C@H]1C/C=C\C[C@@H](Cc2ccc(F)cc2)C(=O)O[C@H](c2ccccc2)CNC1=O)N[C@@H](CO)Cc1ccccc1	none (no result: RecA intein inh, BJeLR viability)
CC(=O)N1CCN(c2ccc([N+](=O)[O-])cc2C=C2C(=O)NC(=O)NC2=O)CC1	BioA inh-1 44 | BioA inh-2 inactive | HepG2 cytotox inactive | NIH3T3 tox 5 inactive
CC1Cc2nc(SCC(=O)N3CCOCC3)n(-c3ccccc3)c(=O)c2S1 (stereo unspecified)	BioA inh-1 63 | BioA inh-2 inactive | HepG2 cytotox inactive | NIH3T3 tox 5 inactive
CN1c2ccc(-c3cccc(F)c3)cc2[C@@H]2[C@@H](CCN2C(=O)c2ccncc2)[C@H]1CO	BioA inh-1 50 (no result: RecA intein inh, CCHFV vOTU inh, Yp Topo-I inh, Mtb betalactam, BJeLR viability) | BioA inh-2 inactive | HepG2 cytotox inactive | NIH3T3 tox 5 inactive
CC1CN(C(=O)Nc2ccc3snnc3c2)c2ccccc21 (stereo unspecified)	BioA inh-1 63 (no result: RecA intein inh) | BioA inh-2 inactive | HepG2 cytotox inactive | NIH3T3 tox 5 inactive
Cc1ccc(S(=O)(=O)NCC[C@H]2CC[C@H](NC(=O)Nc3cccc(F)c3)[C@@H](CO)O2)cc1	none (no result: RecA intein inh, CCHFV vOTU inh, Yp Topo-I inh, Mtb betalactam, BJeLR viability)
CC(=O)N1CC[C@@H]2[C@@H](CO)N(C)c3ccc(-c4cccc(F)c4)cc3[C@@H]21	BioA inh-1 56 (no result: RecA intein inh, CCHFV vOTU inh, Yp Topo-I inh, Mtb betalactam, BJeLR viability) | BioA inh-2 inactive | HepG2 cytotox inactive | NIH3T3 tox 5 inactive
COC(=O)C[C@H]1CC[C@@H]2[C@H](COC[C@@H](O)CN2C(=O)Nc2cccc(F)c2)O1	BioA inh-1 42 (no result: RecA intein inh, CCHFV vOTU inh, Yp Topo-I inh, Mtb betalactam, BJeLR viability) | BioA inh-2 inactive | HepG2 cytotox inactive | NIH3T3 tox 5 inactive
CCC(=O)N1CC[C@@H]2[C@H]1c1cc(-c3cccc(F)c3)ccc1N(C)[C@H]2CO	BioA inh-1 42 (no result: RecA intein inh, CCHFV vOTU inh, Yp Topo-I inh, Mtb betalactam, BJeLR viability) | BioA inh-2 inactive | HepG2 cytotox inactive | NIH3T3 tox 5 inactive
C/C=C/c1ccc2c(c1)O[C@@H](CN(C)C(=O)Nc1ccc(F)cc1)[C@@H](C)CN([C@@H](C)CO)S2(=O)=O	BioA inh-1 55 (no result: RecA intein inh, CCHFV vOTU inh, Yp Topo-I inh, Mtb betalactam, BJeLR viability) | BioA inh-2 inactive | HepG2 cytotox inactive | NIH3T3 tox 5 inactive
CC(=O)c1ccc(NC(=O)CN2CCN(c3ccccc3)CC2)cc1	BioA inh-1 55 | BioA inh-2 inactive | HepG2 cytotox inactive | NIH3T3 tox 5 inactive
Cn1nnc2cc(C(=O)N3CCC(c4ccccc4)C3)ccc21 (stereo unspecified)	BioA inh-1 66 | BioA inh-2 inactive | HepG2 cytotox inactive | NIH3T3 tox 5 inactive
C/C=C(/C)C(=O)OC(C)(C)[C@@H]1Cc2c(ccc3ccc(=O)oc23)O1	BioA inh-1 53 | BioA inh-2 inactive | HepG2 cytotox inactive | NIH3T3 tox 5 inactive
O=C1CCCc2c1cc(C(=O)NCCCN1CCOCC1)c(=O)n2-c1ccc(Cl)cc1	BioA inh-1 45 | BioA inh-2 inactive | HepG2 cytotox inactive | NIH3T3 tox 5 inactive
O=C(NCCc1ccccc1)[C@H]1[C@H](CO)[C@H]2Cn3c(cccc3=O)[C@@H]1N2CC1CC1	none (no result: RecA intein inh, CCHFV vOTU inh, Yp Topo-I inh, Mtb betalactam, BJeLR viability)
CN1C(=O)c2cc(NC(=O)NC3CCCC3)ccc2OC[C@H]2O[C@H](CC(=O)O)CC[C@H]21	none (no result: RecA intein inh, CCHFV vOTU inh, Yp Topo-I inh, Mtb betalactam, BJeLR viability)
Cc1cc(C)cc(NC(=O)[C@H](Cc2c[nH]c3ccccc23)NC(=O)[C@@H]2Cc3ccccc3CN2)c1	none (no result: RecA intein inh)
CC(=O)c1ccc(N2CCN(C(=O)c3ccc4c(c3)OCO4)CC2)cc1	BioA inh-1 91 | BioA inh-2 inactive | HepG2 cytotox inactive | NIH3T3 tox 5 inactive
Cc1cccc(NC(=O)[C@H](Cc2c[nH]c3ccccc23)NC(=O)[C@@H]2Cc3ccccc3CN2)c1	none (no result: RecA intein inh)
CCC1CCCCN1S(=O)(=O)c1ccc2c(c1)CCN2C(=O)C1CCC1 (stereo unspecified)	none
C[C@@H]1CN([C@@H](C)CO)C(=O)c2c(c3ccccc3n2C)-c2ccccc2CO[C@@H]1CN(C)S(=O)(=O)c1ccc(Cl)cc1	none (no result: RecA intein inh, CCHFV vOTU inh, Yp Topo-I inh, Mtb betalactam, BJeLR viability)
CCOc1ccc(-n2c(SCC(N)=O)nc3c(c2=O)SCC3)cc1	BioA inh-1 41 | BioA inh-2 inactive | HepG2 cytotox inactive | NIH3T3 tox 5 inactive
